Screening data deposited in PubChem by Center for Chemical Genomics, University of Michigan.
Only a selection was taken, and hits are over-represented in it overall.
Dicer inh – human Dicer pre-microRNA cleavage inhibition. 6% of 47,000 active. Q9UPY3. cat-ELCCA pre-miR-21 Dicer processing, chemiluminescence; stronger effect = higher value. z-score at 25 µM; in the data active = z-score above about 3, passing the limit was not always enough;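 also: higher signal means more uncleaved substrate so more Dicer inhibition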
Numbers stand for hits; - = inactive.

SMILES | Dicer inh
CN(C)c1ccc(-c2nc3n(n2)C(c2cccnc2)C2=C(CC(C)(C)CC2=O)N3)cc1 (stereo not drawn) | -
CCOc1ccc(/C=N/NC(=S)Nc2ccc(S(=O)(=O)N3CCCCC3)cc2)cc1 | 7.26
O=C(Nc1ncccn1)c1ccc(Cl)cc1 | -
COC(=O)c1ccc(Cn2nc(C)c([N+](=O)[O-])c2C)o1 | -
O=C(c1ccc(N2C(=O)C3CC=C(Cl)CC3C2=O)cc1)N1CCOCC1 (stereo not drawn) | 4.55
NC(Cc1c[nH]c2ccc(Br)cc12)C(=O)O (stereo not drawn) | -
O=C(O)c1ccc(Nc2ccnc3cc(Cl)ccc23)cc1 | -
CCCCc1c(C)c(C#N)c2nc3ccccc3n2c1N1CCN(CCO)CC1 | -
Cc1nc(Nc2ncc3c(n2)CC(c2ccc(F)cc2)CC3=O)nc2ccccc12 (stereo not drawn) | -
O=C(O)c1cc2ccccc2c(-c2c(O)c(C(=O)O)cc3ccccc23)c1O | 4.13
O=C(Nc1ccc(Oc2cccc(C(F)(F)F)c2)nc1)Nc1cccs1 | -
CCOC(=O)c1nnn2c1nc(Sc1nnc(-c3ccncc3)o1)c1ccccc12 | -
COc1ccc(C2CC(=O)C3=C(C2)NC(C)=C(C(=O)OC(C)C)C3c2ccc(O)c(OC)c2)cc1 (stereo not drawn) | -
CCCCNC(=O)N(C)c1nncnc1C(=O)NC | -
Cc1ccc(-c2nc3ccccc3[nH]2)cc1 | -
COc1ccccc1Nc1nc(Nc2ccccc2OC)nc(N2CCOCC2)n1 | -
CC(C)c1ccc(NC(=S)NNC(=O)NC(=O)c2csc([N+](=O)[O-])c2)cc1 | 4.69
CC1(C)CC(N2CCN(C3CC(C)(C)NC(C)(C)C3)CC2)CC(C)(C)N1 | -
CCCNC(=O)Cn1nc(C(F)(F)F)c(Br)c1C | -
Cc1ccn2c(-c3csc(Nc4ccc(N(C)C)cc4)n3)c(C)nc2c1 | 5.49
COC(=O)c1cc(=O)n2c(-c3cc(Cl)cc(Cl)c3)nnc2s1 | -
COCCCN1C(=O)C(=O)/C(=C(\O)c2ccc(F)cc2)C12C(=O)N(C)c1ccccc12 (stereo not drawn) | -
CN(C)c1ccc(NCc2ccccn2)cc1 | -
COCCCNC(=S)Nc1cccc(Cl)c1C | -
Nc1nc(SCC(=O)NCCO)nc2sc3c(c12)CCCC3 | -
SMILES | Dicer inh
O=C1/C(=C/c2cn(-c3ccccc3)nc2-c2ccccc2)CCc2ccccc21 | -
Cc1[nH]nc2c1C1=C(C(=O)CC(C)(C)C1)C(c1ccc(N(C)C)cc1)N2 (stereo not drawn) | -
CNC(=O)Cc1sc2ccc(Cl)cc2c1C | -
COc1ccc(C2CC(=O)C3=C(C2)Nc2ccccc2NC3c2ccc3c(c2)OCO3)cc1OC (stereo not drawn) | -
O=C1CC(Cc2ccc(Cl)cc2)C(=O)N1c1ccccn1 (stereo not drawn) | -
Cc1cc(C(F)(F)F)n2nc(-c3ccc(Cl)cc3)cc2n1 | -
O=c1[nH]c2ccccc2c(=O)n1CCSc1ccccc1 | -
O=C(C1CC1)N1c2ccccc2Sc2ccccc21 | -
Cc1ccc(NC(c2cccnc2)c2ccc3cccnc3c2O)cc1C (stereo not drawn) | -
COc1ccc(OC2C(=O)N(Cc3ccc(F)cc3)C2c2ccc3c(c2)OCO3)cc1 (stereo not drawn) | 3.6
Cc1csc(NC(=O)Nc2ccc(C(F)(F)F)cc2)c1 | -
CC(C)(C)C(=O)NC(=O)Nc1cc(C(F)(F)F)ccc1Cl | 4.1
COC(=O)C(=C(C)C)c1ccc(N(C)C)cc1 | -
c1cn(CCCNc2ncnc3ccsc23)cn1 | -
CCCSc1nnc2c3ccccc3n(CC)c2n1 | -
CCc1ccc(-c2nnc(-c3ccc(Cl)cc3)o2)cc1 | 3.3
NS(=O)(=O)c1cc([N+](=O)[O-])c(N2CCCCC2)s1 | -
Cc1noc(C)c1S(=O)(=O)NC1Cc2ccccc2C1 | -
CC(Sc1nc2ccccc2[nH]1)c1nc2ccccc2c(=O)[nH]1 (stereo not drawn) | -
O=C(OCc1ccccc1)C1=NNC2C(=O)N(c3ccc(Br)cc3)C(=O)C12 (stereo not drawn) | 3.55
O=C(O)c1cccc2cccc(Sc3cccc4ccccc34)c12 | -
Cc1ccnc(NC(c2ccccc2F)c2ccc3cccnc3c2O)c1 (stereo not drawn) | -
CN(C)/C=C/C(=O)c1nn(-c2ccc(C(F)(F)F)cc2)ccc1=O | -
CC1CCc2c(sc3ncnc(Oc4ccccc4)c23)C1 (stereo not drawn) | -
O=C1CC(=O)CC(c2ccc(Cl)cc2Cl)C1 | -
SMILES | Dicer inh
COC(=O)CSC1=C(C#N)C(c2ccccc2Cl)CC(=O)N1 (stereo not drawn) | -
C#CCSc1n[nH]c(-c2ccc(C(C)(C)C)cc2)n1 | -
CNC(=S)NNC(=O)c1ccccc1Cl | -
Cc1cc(N)n(C2CCOC(C)(C)C2)n1 (stereo not drawn) | -
O=C1CC(Cc2ccc(Cl)cc2)C(=O)N1Cc1ccccc1 (stereo not drawn) | 3.3
COC(=O)c1ccc(N2C(=O)CC(N3CCN(C)CC3)C2=O)cc1 (stereo not drawn) | -
Nc1nnc(SCC(=O)Nc2nncs2)s1 | 3.1
CCN1C(=O)C(NC(C)=O)c2cc(Cl)ccc21 (stereo not drawn) | -
CC(C)CC(NC(=O)Cc1ccsc1)C(=O)NNC(=O)c1ccccc1Cl (stereo not drawn) | -
O=C(CSC(=S)NNc1ccccc1)c1cccc([N+](=O)[O-])c1 | -
Clc1ccc(CN2CCCN(c3ncnc4scc(-c5ccccc5)c34)CC2)cc1Cl | -
CCn1c(Sc2c(C)c3cc4c(cc3[nH]c2=O)OCO4)nnc1-c1ccccc1 | -
Cn1nnnc1SCCNCc1cc(Br)ccc1OCc1ccc(F)cc1 | -
COc1ccc(C2/C(=C(\O)c3ccccc3)C(=O)C(=O)N2c2cccc(Cl)c2)cc1OC (stereo not drawn) | -
N#C/C(=C\c1ccc(C(F)(F)F)cc1)c1cn(C(=O)C2CCC2)c2ccccc12 | -
CN(n1cnc2ccccc2c1=O)S(C)(=O)=O | 3
Cc1ccc(-c2nnc(SCc3cccc(Cl)c3)o2)cc1 | -
CCOC(=O)C1=C(C)Nc2nnnn2C1c1cc(Br)ccc1OCC (stereo not drawn) | -
COc1ccc(OC)c(C(=O)c2oc3ccccc3c2NC(=O)CSc2ccccn2)c1 | 3.3
C=CCN1C(=O)SC(CC(=O)O)C1=O (stereo not drawn) | -
CCC1C2=C(CC(C)(C)CC2=O)Nc2c1c(C)nn2-c1ccccc1 (stereo not drawn) | -
CCOc1ccc(C2C(C(=O)OCc3ccccc3)=C(C)N=C3SC(C)C(=O)N32)cc1OCC (stereo not drawn) | -
O=C1C2ON(c3ccccc3)C(c3cc(Br)ccc3O)C2C(=O)N1c1ccccc1 (stereo not drawn) | 4.7
Cc1cc(C(C)(C)C)cc(C)c1NC(=O)/C=C/C(=O)O | -
O=C(CSc1nccc(-c2cccs2)n1)Nc1ccccc1 | -
SMILES | Dicer inh
O=C1c2cccc3c(N4CCOCC4)ccc(c23)C(=O)N1CCO | -
COc1ccc(C2CC(=O)C3=C(C2)NC(C)=C(C(=O)OCC(C)C)C3c2ccc(F)cc2)cc1 (stereo not drawn) | -
CCOc1cccc(C2c3c(oc4ccccc4c3=O)C(=O)N2c2ccccn2)c1 (stereo not drawn) | 5.91
CCOC(=O)NC(=O)/C(C#N)=C/Nc1sc(C)c(C)c1C(=O)OCC | -
COc1ccc2c(=O)c(Oc3cc(C)cc(C)c3)c(C(F)(F)F)oc2c1 | -
CCOC(=O)c1nnn(Cc2ccccc2Cl)c1N | -
COc1ccc(-c2nnc(SCc3cccc4ccccc34)o2)cc1 | -
Oc1ccc(C2Oc3ccccc3C3CC(c4ccccc4O)=NN32)cc1 (stereo not drawn) | 18.1
CCc1ccc(C(Nc2ccccn2)c2ccc3cccnc3c2O)cc1 (stereo not drawn) | -
CCOC(=O)c1cc(CC)sc1NC(=O)CC#N | -
O=c1c(Oc2ccccc2Cl)c(C(F)(F)F)oc2cc(O)ccc12 | 3.3
Cc1nc(C)c(-c2csc(Nc3ccc(C(=O)O)cc3)n2)s1 | -
CCn1c(NCc2cc(OC)ccc2OC)nc2ccccc21 | -
Oc1ccc(Cl)cc1C1=Nc2ccccc2N=C(c2ccco2)C1 | 3
Brc1ccc(-c2csc(Nc3ccncc3)n2)cc1 | -
O=C(CSc1nc2ccccc2nc1N1CCOCC1)N1CCN(c2ccc(F)cc2)CC1 | 3.87
